Reference: PubChem BioAssay AID886 (National Center for Advancing Translational Sciences (NCATS), 2007)
Where “and” joins values, the source holds several entries; their conditions need not be identical. Equal values may be shown once. Among all 73,000 compounds or so, about 2,500 (3.4%) were called active. Where a call stands in place of a potency, no number is given. Not shown: some 7% with an inconclusive outcome. The sample as a whole holds a higher share of actives than the screen did. A number with no mark means an inactive call. Calls follow the shape of the dose curve; as a rule, active = well fitted inhibition curve with a large enough effect; inconclusive = small, poorly fitted or top-dose-only effect; inactive = no such curve, though single readings can be large or run the other way.

biological target: 3-hydroxyacyl-CoA dehydrogenase type-2 (Homo sapiens) (UniProt Q99714); test: qHTS Assay for Inhibitors of HADH2 (Hydroxyacyl-Coenzyme A Dehydrogenase, Type II); settings: recombinant HADH2, NADH fluorescence, beta-hydroxybutyryl-CoA; series mostly up to 57.1 µM; also: nearly all actives have a fitted effect of over 60% in size
Sequence (Q99714 whole entry, looked up): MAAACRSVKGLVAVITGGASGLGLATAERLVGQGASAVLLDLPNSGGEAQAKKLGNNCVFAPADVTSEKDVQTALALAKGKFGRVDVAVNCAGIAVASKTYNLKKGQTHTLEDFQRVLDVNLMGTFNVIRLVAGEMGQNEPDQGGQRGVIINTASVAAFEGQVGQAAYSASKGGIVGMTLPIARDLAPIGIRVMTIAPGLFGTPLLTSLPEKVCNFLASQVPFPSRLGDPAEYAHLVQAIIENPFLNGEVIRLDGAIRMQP
Sequence (Q99714 whole entry, looked up): as above
Description: Assay Overview: NIH Molecular Libraries Screening Centers Network [MLSCN] NIH Chemical Genomics Center [NCGC] Structural Genomics Consortium [SGC] Grant Number: None HADH2: Hydroxyacyl-Coenzyme A dehydrogenase, type II, was supplied by researchers at the Structural Genomics Consortium, Oxford University lab (PI Udo Oppermann). The mitochondrial enzyme 17-hydroxysteroid dehydrogenase type 10 (HSD17-10) previously classified as type II hydroxyacyl-CoA dehydrogenase (HADH2) catalyzes the NAD+ dependent oxidation of a variety of substrates including acyl-CoAs, androgens and neurosteroids as well as bile acids(Shafqat N, Marschall HU, Filling C, et al. Biochemical Journal. 2003;376(Pt 1):49-60). The role in neurodegeneration by binding to amyloid-peptide led to its identification (Oppermann UC, et al FEBS Letters. 1999;451(3):238-242 and Yan SD, et al. Nature. 1997;389(6652):689-695), and mutations in its gene appear to be causative for 2-methyl-3-hydroxybutyryl-CoA dehydrogenase deficiency (Ofman R, et al. American Journal of Human Genetics. 2003;72(5):1300-1307). The enzyme was produced by E.coli fermentation as His-tagged recombinant for the purpose of X-ray structure determination, and had been mass-spectrometry characterized. Inhibition of HADH2 activity was screened by utilizing beta-hydroxybutyryl coenzyme A as an electron donor and NAD+ as an electron acceptor/cofactor. An increase in the fluorescence intensity due to conversion of NAD+ to NADH was used to measure the enzyme activity.
Assay Protocol: Buffer: 100 mM Tris-HCl pH 9.0, containing 0.01 % Tween-20. Reagents/Controls: Buffer in columns 3 and 4 as negative control (no enzyme). Substrate/cofactor solution: 1 mM NAD+ and 90 uM beta-hydroxybutyryl coenzyme A (Sigma-Aldrich, St. Louis, MO) final concentrations dispensed throughout the plate. Enzyme: 20 nM HADH2 final concentration in columns 1, 2, 5-48. Column 1 is neutral (100% activity). Column 2 contained titration of apomorphine (Sigma-Aldrich, A 4393, PubChem CID 2215, top concentration 500 uM, then 1:2 dilution in duplicate) Assay Steps: Three uL of enzyme were dispensed to 1536-well Greiner black solid bottom plates. Compounds and controls (23 nL) were transferred via Kalypsys PinTool. The plates were incubated for 15 min at room temperature, and then 1 uL of substrate/cofactor solution was added to start the reaction. The plates were immediately transferred to and read every 30 seconds for 4 min on ViewLux High-throughput CCD imager (Perkin-Elmer) using 360 nm excitation and 450 nm emission fluorescence protocol. The fluorescence intensity difference between the last and the first time points was used to compute reaction progress.
Potency is read from the fitted curve at half-maximal effect.

Question: COc1ccc(CCn2c(=N)c(C(=O)NCc3ccco3)cc3c(=O)n4cccc(C)c4nc32)cc1 was tested. Which Potency did it give?
Answer: Its Potency is “inactive”.

Question: Which Potency does the source give for CC(C)C[C@@H](CC(=O)N[C@@H](CCC(=O)O)CC(=O)O)NC(=O)[C@@H]1CCCC[C@H]1NC(=O)C[C@@H](NC(=O)C[C@H](CO)NC(=O)[C@@H]1CCCC[C@H]1N)C(C)C here?
Answer: Its Potency is “inactive”.

Question: How did the Potency turn out when COc1ccc(CC(=O)Nc2ccc(-c3nnc(-c4ccc(C)cc4)o3)cc2)cc1 was run?
Answer: The Potency was 0.251 µM (active).

Question: With CCCC[C@H]1C(=O)N(c2ccccc2)N(c2ccc(O)cc2)C1=O as the molecule, how does the activity change, negative = inhibition read?
Answer: The activity change, negative = inhibition was -44.1% [at 25.6 µM].

Question: For C[C@]12C=CC(=O)C=C1CC[C@@H]1[C@@H]2C(=O)C[C@@]2(C)[C@H]1CC[C@]2(O)C(=O)CO, which Potency is on record?
Answer: The Potency was “inactive”.

Question: How did the Potency turn out when CCN1C(=O)/C(=C\N2CCN(c3ccccc3)CC2)SC1=S was run?
Answer: The Potency was “inactive”.

Question: With O=c1cc(-c2ccccc2)nc(N2CCCCC2)[nH]1 as the molecule, how does the Potency read?
Answer: The Potency was “inactive”.

Question: c1ccc(-n2nnnc2N2CCOCC2)cc1 was tested. Which Potency did it give?
Answer: Its Potency is “inactive”.

Question: With Cc1ccc(S(=O)(=O)c2c(N)n(C)c3nc4ccccc4nc23)cc1 as the molecule, how does the Potency read?
Answer: Its Potency is 31.6 µM (active).

Question: COc1ccc(/C=C/NC(=O)c2ccc(OC)cc2)cc1 was tested. Which activity change, negative = inhibition did it give?
Answer: The activity change, negative = inhibition was -13.3% [at 11.4 µM].

Question: With COc1ccc(CCn2c(-c3ccco3)nc3nc4ccccc4nc32)cc1OC as the molecule, how does the Potency read?
Answer: The Potency was “inactive”.

Question: CN(C)C(=O)/N=N\C(=O)N(C)C was tested. Which Potency did it give?
Answer: The Potency was 0.631 µM (active).

Question: For CCCc1[nH]nc2c1C(c1ccc(Br)s1)C(C#N)=C(N)O2 (stereo unspecified), which Potency is on record?
Answer: Its Potency is 10 µM (active).

Question: COC(=O)c1cccc(NC(=O)CSc2nc(C)cc(=O)[nH]2)c1 was tested. Which Potency did it give?
Answer: The Potency was “inactive”.

Question: Which activity change, negative = inhibition does the source give for Cc1c(S(=O)(=O)O)ccc(N=Nc2c(O)c(C(=O)O)cc3ccccc23)c1Cl here?
Answer: Its activity change, negative = inhibition is 14% [at 11.4 µM].

Question: How did the Potency turn out when Fc1ccc(-c2ccc(-c3nn4c(-c5ccco5)nnc4s3)o2)cc1 was run?
Answer: Its Potency is “inactive”.

Question: Which Potency does the source give for CN1CCC(CNC(=O)c2ccc(-n3c(=O)c(=O)[nH]c4ccccc43)cc2)CC1 here?
Answer: The Potency was “inactive”.

Question: With CC(Sc1nc2ccccc2c(=O)n1Cc1ccco1)C(=O)c1ccccc1 (stereo unspecified) as the molecule, how does the Potency read?
Answer: The Potency was “inactive”.

Question: CC[C@@H]1Cc2cc(O)ccc2C2=C1c1ccc(O)cc1C[C@H]2CC was tested. Which Potency did it give?
Answer: Its Potency is 25.1 µM (active).

Question: Cc1ccc(NC(=O)c2cccc(N(C)C)c2)cc1NC(=O)c1ccc(O)cc1 was tested. Which Potency did it give?
Answer: Its Potency is “inactive”.

Question: With CO/N=C\[C@@H](C)[C@H](OCc1ccccc1)C(C)C as the molecule, how does the activity change, negative = inhibition read?
Answer: The activity change, negative = inhibition was 2.33% [at 11.4 µM].

Question: Which Potency does the source give for COC(=O)c1ccc2c(=O)n(CC3CCCO3)c(=S)[nH]c2c1 (stereo unspecified) here?
Answer: The Potency was “inactive”.

Question: With O=C1C(c2[nH]c3ccccc3c2O)=Nc2ccccc21 as the molecule, how does the Potency read?
Answer: The Potency was “inactive”.

Question: For C[C@H]1CC[C@H](C(=O)O)N[C@@H]1c1ccc(C#Cc2ccccc2)cc1, which activity change, negative = inhibition is on record?
Answer: Its activity change, negative = inhibition is 4.48% [at 11.4 µM].

Question: With CN1CCC2(CC1)CCN(S(=O)(=O)c1ccccc1)CC2 as the molecule, how does the Potency read?
Answer: The Potency was “inactive”.

Question: How did the activity change, negative = inhibition turn out when O=C1C[C@@H](O)[C@@H](O)[C@H]2[C@@H]3C(=O)N(Cc4ccc5c(c4)OCO5)C(=O)[C@@H]3CC[C@H]12 was run?
Answer: The activity change, negative = inhibition was -4.62% [at 11.4 µM] and -11.5% [at 11.4 µM].
